# Measured values as given in PubChem BioAssay (NCATS).
# Inconclusive results are not listed. The source made the active and inactive calls. The call rests on the fitted dose curve; in most records, active means well fitted cell-killing curve with a large enough effect; inconclusive means small, poorly fitted or top-dose-only effect, or effect the other way; inactive means no such curve, though single readings can be large or run the other way.
# Assay: Viability qHTS for spleen associated tyrosine kinase inhibitor (SYKi) drug resistant MV4-11 cells (AID 1963824); further: nearly all actives have a fitted effect of over 35% in size
# Details: SYKi-resistant MV4-11 viability, CellTiter-Glo, 72 h; series mostly up to 45 µM; viability, % of control: at the top concentration
# In short: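 SYK inhibitor-resistant MV4-11 AML cells, 500 per well, added to predispensed compounds and incubated 72 hr at 37 C, 5% CO2. Viability measured by CellTiter-Glo luminescence after 10 min at room temperature.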
# Potency means the concentration at half of the fitted maximal effect.
Compound,Potency,"viability, % of control"
Oc1cccc(Nc2ncnc3sc4c(c23)CCCC4)c1,5.8 µM (active),–
CC1=CCC(C(C)(C)O[C@@H]2O[C@H](CO[C@@H]3O[C@@H](C)[C@H](O)[C@@H](O)[C@H]3O)[C@@H](O)[C@H](O)[C@H]2O)CC1 (some centres not stated),–,94.6% [at 17.3 µM] (inactive)
C=C1CC[C@@H]2[C@](C)(CO)[C@H](O)CC[C@@]2(C)[C@@H]1/C=C/C1=CCOC1=O,–,38.9% (inactive)
C=C1CC[C@@H]2[C@](C)(CO)[C@H](O)CC[C@@]2(C)[C@@H]1CC(O)C1=CCOC1=O (some centres not stated),4.53 µM (active),–
C/C=C(/C)C(=O)OC1CC(C)(C)CC2C3=CCC4C5(C)CCC(OC6OC(C)C(OC7OC(C(=O)O)C(O)C(OC8OC(CO)C(O)C(O)C8OC8OC(CO)C(O)C(O)C8O)C7O)C(O)C6O)C(C)(C)C5CCC4(C)C3(C)C(OC(=O)/C=C/C=C/C=C/CCC)C(OC(C)=O)C12CO (configuration not stated),–,73.3% [at 9.25 µM] (inactive)
O=C(/C=C/c1ccc(O)c(O)c1)OCc1ccccc1O[C@@H]1O[C@H](CO)[C@@H](O)[C@H](O)[C@H]1O,–,96% [at 17.3 µM] (inactive)
CC(=O)C1=C(C)N(c2cccc(C(F)(F)F)c2)C(=O)N[C@H]1c1ccc(C#N)nc1,–,87% [at 9.25 µM] (inactive)
C=C(C=O)[C@]1(O)C[C@@]2(C)C(=CC1=O)C=C[C@H](OC(=O)/C=C/C=C/[C@H](C)CC)[C@@H]2C,0.796 µM (active),–
CCCC(=O)C1CCN(c2ncnc3c2CN(C(=O)c2ccc(-c4ccccc4)cc2)CC3)CC1,20.6 µM (active),–
C/C=C/[C@@H]1C=C[C@@H]2C[C@H](C)CC[C@H]2[C@]1(C)/C(O)=C1/C(=O)[C@@H](CO)N(C)C1=O,16.1 µM (active),–
COC(=O)C1=C[C@@H](O)[C@@H](O)[C@H](O[C@@H]2O[C@H](COC(=O)/C=C/c3ccccc3)[C@@H](O)[C@H](O)[C@H]2O)C1,–,92.8% [at 17.3 µM] (inactive)
CC(C)(C)c1ccc(NC(=O)N2CCN(c3ncccc3Cl)CC2)cc1,4.11 µM (active),–
